An excerpt weighted towards active compounds, which were near 1.5% of everything screened.
CRFR2-BP ag – CRF-BP/CRF-R2 complex agonism. HEK293 CRF-R2/CRF-BP, calcium dye fluorescence (FLIPR); percent of saturating CRF peptide response. activation, % at 13.2 µM. hit rate 0.46% among 350,000. AID 588473;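 active = activation of at least 50%, plus an integration ratio under a set limit after plate pattern correction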;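 note: plate controls were neutral control wells without compound for no effect and CRF at EC100 for full effect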
CRFBP-R2 block – blocks CRF-induced signaling of the CRF-BP/CRF-R2 complex. inhibition, % at 11.8 µM. hit rate 0.59% among 350,000. HEK293 CRF-R2/CRF-BP, CRF-induced calcium fluorescence. AID 588475;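 active = inhibition of the ligand-induced calcium signal above about 50% at the single tested concentration, limit read from the data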
IDE act – activators of human insulin-degrading enzyme in cells | P14735 | HEK cells, FAbeta-B cleavage, fluorescence polarization; 0% vehicle, 100% cell-free pure enzyme wells | activation, % at 5.96 µM | hit rate 0.073% among 340,000;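 active = activation above the mean of all tested compounds plus 3 SD, set per screening campaign, cut at about 17% in these data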
Target sequence (P14735 whole entry, looked up): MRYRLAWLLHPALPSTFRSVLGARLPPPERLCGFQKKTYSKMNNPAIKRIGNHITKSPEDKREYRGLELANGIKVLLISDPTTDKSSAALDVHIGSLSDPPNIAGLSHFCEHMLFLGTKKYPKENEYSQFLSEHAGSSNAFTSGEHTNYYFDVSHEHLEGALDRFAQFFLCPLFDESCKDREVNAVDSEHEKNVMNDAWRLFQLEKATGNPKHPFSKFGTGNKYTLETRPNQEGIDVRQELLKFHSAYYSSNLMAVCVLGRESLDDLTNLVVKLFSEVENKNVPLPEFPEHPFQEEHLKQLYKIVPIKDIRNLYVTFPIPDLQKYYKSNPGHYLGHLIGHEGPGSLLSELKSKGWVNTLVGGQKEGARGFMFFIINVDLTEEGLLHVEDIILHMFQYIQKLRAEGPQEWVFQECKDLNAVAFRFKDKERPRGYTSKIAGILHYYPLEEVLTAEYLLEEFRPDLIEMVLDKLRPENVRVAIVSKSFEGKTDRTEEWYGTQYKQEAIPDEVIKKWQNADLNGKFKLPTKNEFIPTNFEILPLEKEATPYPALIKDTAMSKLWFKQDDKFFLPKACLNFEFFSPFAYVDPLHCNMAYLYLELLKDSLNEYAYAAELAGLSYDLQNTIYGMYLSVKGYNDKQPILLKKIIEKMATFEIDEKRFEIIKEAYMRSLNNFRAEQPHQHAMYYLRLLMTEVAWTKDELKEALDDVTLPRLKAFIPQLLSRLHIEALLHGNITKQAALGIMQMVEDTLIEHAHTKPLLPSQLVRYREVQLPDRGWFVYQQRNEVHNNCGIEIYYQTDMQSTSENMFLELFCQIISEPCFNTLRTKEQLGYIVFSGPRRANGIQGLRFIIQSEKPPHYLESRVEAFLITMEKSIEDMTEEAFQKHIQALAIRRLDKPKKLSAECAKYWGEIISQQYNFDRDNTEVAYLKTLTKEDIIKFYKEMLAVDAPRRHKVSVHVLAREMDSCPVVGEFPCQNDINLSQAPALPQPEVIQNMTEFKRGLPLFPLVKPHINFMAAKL
RTF Ca sens inh – cardiac RTF calcium desensitization. P19429+P45379. IANBD-labeled cardiac RTF, Ca2+ fluorescence. inhibition, % at 7.15 µM. hit rate 0.12% among 340,000. AID 493244;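 active = inhibition above the mean inhibition of all tested compounds plus 3 SD, cut at about 17% in these data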;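 note: assay run at fixed EC70 calcium of 1.6 mM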
cardiac RTF act – increases calcium sensitivity of human cardiac regulated thin filaments; activation, % at 7.2 µM; IANBD-labeled TnC RTF fluorescence at EC20 calcium; 0% EC20 calcium, 100% full calcium; hit rate 0.24% among 340,000; AID 493008; P19429+P45379;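 active = activation above the mean over all tested compounds plus 3 SD, cut at about 30% in these data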;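 note: rise in fluorescence read as greater calcium sensitivity of cardiac thin filaments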
IDE cell inh – inhibitors of human insulin-degrading enzyme in cells; HEK cells, FAbetaB cleavage, fluorescence polarization; hit rate 0.41% among 320,000; P14735; AID 434962; inhibition, % at 5.59 µM;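 active = percent inhibition above the average of all tested compounds plus 3 SD, set per screening campaign, cut at about 16% in these data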;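 note: IDE supplied by intact live HEK cells; FP after avidin binding of uncleaved biotin substrate so inhibition keeps polarization high; 0% = DMSO wells and 100% = 60 µM reference IDE inhibitor Ii1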
IDE inh confirm – confirmation of human insulin-degrading enzyme inhibitors in cells. shares compounds with IDE cell inh. HEK cells, FAbetaB cleavage, fluorescence polarization. inhibition, % at 5.59 µM. hit rate 51% among 1,200. AID 435028;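 active = mean inhibition across triplicate wells above the cutoff set by the earlier primary insulin-degrading enzyme screen, cut at about 16% in these data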;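 note: 0% = DMSO wells and 100% = 60 µM reference IDE inhibitor Ii1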
HEK cytotox – HEK cell cytotoxicity, counter-screen for IDE inhibitors | shares compounds with IDE cell inh | HEK293 cytotoxicity, ATP luminescence | inhibition, % at 5.59 µM | hit rate 28% among 1,200 | AID 449730; in the data active = inhibition above about 22%;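 note: 0% = vehicle wells and 100% = reference cytotoxic drug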
An asterisk follows results filed as active; i = inactive; · = no result shown; + = active, no number.

SMILES	CRFR2-BP ag	CRFBP-R2 block	IDE act	RTF Ca sens inh	cardiac RTF act	IDE cell inh	IDE inh confirm	HEK cytotox
Clc1ccc(C[n+]2csc3ccccc32)cc1	0.9	-36.0	-24.4	-0.1	0.1	19.6*	9.9	12.4
Cc1cccc(N(CC(=O)NC2CCCC2)C(=O)CCC(=O)Nc2ccccn2)c1	-1.0	-4.9	4.1	2.4	2.9	5.6	·	·
CC1CCCCC1NC(=O)c1cc(S(=O)(=O)N2CCOCC2)ccc1Cl (stereo unspecified)	-3.6	12.3	1.9	2.6	-3.9	-3.0	·	·
CC(=O)c1sc(NC(=O)C=C(C)C)nc1C	-3.4	-5.1	0.5	2.5	-4.7	-5.3	·	·
COc1ccc2c(/C=C/c3cc[n+](C)cc3)c[nH]c2c1	14.1	-7.0	-8.3	-16.7	7.7	14.2	·	·
Cc1cc(C)c2c(n1)SCC(=O)N2CC(=O)Nc1ccc(F)cc1	-2.6	4.5	3.9	-13.1	2.7	5.2	·	·
CCC(Oc1ccccc1)C(=O)Nc1cc(C(F)(F)F)ccc1N1CCOCC1 (stereo unspecified)	4.2	-8.1	4.9	-7.1	-17.4	-0.4	·	·
COc1ccc(/C=N/Nc2snc(SC)c2C#N)cc1OC	1.1	-14.1	3.3	-11.2	-5.0	4.7	·	·
CN(C)S(=O)(=O)c1cccc(-c2nn(-c3ccccc3)cc2/C=C2\SC(=S)NC2=O)c1	2.7	16.8	-1.0	-4.7	-0.2	25.6*	-2.7	23.1*
CCc1nc(NCc2ccccc2)c(C#N)c2c1CCCC2	-0.1	-13.7	-5.2	-18.5	-2.3	1.4	·	·
CN(C)c1cc[n+](CC(=O)c2ccc(-c3ccccc3)cc2)cc1	-2.0	6.7	-14.8	-1.1	1.1	22.3*	22.6*	82.6*
O=C(CN1CCN(C(=O)C2CCCO2)CC1)Nc1ccc(F)cc1 (stereo unspecified)	1.0	-11.7	3.5	5.4	-1.4	-1.4	·	·
Cc1sc2ncnc(SCC(=O)N3CCN(C(=O)c4ccco4)CC3)c2c1C	-0.2	-0.8	-23.2	4.0	7.2	34.5*	11.1	12.9
CC(C)N1CCC(N2CCN(Cc3cc4c(cc3Cl)OCO4)CC2CCO)CC1 (stereo unspecified)	0.5	16.6	2.6	1.0	5.9	1.3	·	·
O=c1c2c([N+](=O)[O-])cc([N+](=O)[O-])cc2sn1Cc1ccccc1	-0.7	0.7	-32.1	-5.8	-6.0	84.3*	23.8*	92.1*
C=CCn1c(O)c(N=NC(=S)Nc2ccc(OC)cc2)c2ccccc21	0.9	37.2	4.2	7.2	-16.7	16.8*	-1.1	56.6*
Cc1ccc(S(=O)(=O)/N=C2/NC(=O)/C(=C/c3cc([N+](=O)[O-])ccc3O)S2)cc1	66.8*	-137.2	-44.6	-26.9	15.7	57.7*	80.0*	5.0
NC(N)=N/N=C/c1ccc(Cl)cc1Cl	1.5	-7.2	-8.5	-7.2	-0.3	23.0*	4.0	24.9*
O=C(C1=NN(c2ccccc2)C2C(=O)N(c3cccc(Cl)c3)C(=O)C12)c1ccccc1 (stereo unspecified)	115.7*	-137.5	-23.1	-27.5	46.7*	30.7*	27.9*	10.8
CSc1ncccc1C(=O)OCC(=O)NC1CCCc2ccccc21 (stereo unspecified)	-5.2	12.9	-15.9	-1.4	-0.6	19.5*	-0.3	15.1
CC(C#N)Sc1ncnc2sc(-c3ccccc3)cc12 (stereo unspecified)	1.1	-13.4	-3.0	-8.3	2.9	6.0	·	·
CC(=O)c1ccc(Nc2cnn(C34CC5CC(CC(CC(=O)O)(C5)C3)C4)c(=O)c2Cl)cc1	0.0	1.2	4.8	4.7	-3.0	0.8	·	·
O=C(O)CN1C(=O)/C(=C\c2cn(CC(=O)N3CCOCC3)c3ccccc23)SC1=S	69.3*	-51.7	-108.4	-154.1	134.2*	67.0*	114.2*	9.0
COc1ccc(/C=C2\SC(=S)N(C(C(=O)O)c3ccccc3)C2=O)c(OC)c1 (stereo unspecified)	4.1	30.1	-5.2	-3.9	7.4	5.3	·	·
CC(=O)NN1C(=O)/C(=C\c2ccc(O)cc2)SC1=S	47.9	-5.1	-73.3	-18.6	23.6	36.5*	89.3*	7.7
SMILES	CRFR2-BP ag	CRFBP-R2 block	IDE act	RTF Ca sens inh	cardiac RTF act	IDE cell inh	IDE inh confirm	HEK cytotox
NC(=O)COC(=O)c1cccc(NS(=O)(=O)/C=C/c2ccccc2)c1	-0.9	-5.4	0.9	-7.7	-1.2	-2.8	·	·
CC(C)CCNc1ncnc2c1cnn2Cc1ccccc1Cl	-7.6	-5.9	-13.8	2.1	-1.6	21.3*	8.7	18.9
O=C1/C(=C/c2cccs2)CCC/C1=C\c1cccs1	7.5	-15.7	-3.6	-21.6	2.3	4.9	·	·
Nc1ccc(-c2c3ccc(=O)cc-3oc3cc(O)ccc23)c(C(=O)O)c1	231.9*	-169.4	-12.8	i	+	49.2*	28.4*	3.6
Cc1ccc(NC(=O)CSCC(=O)NNC(=O)c2nn(C)c(=O)c3ccccc23)cc1	-0.2	-3.1	2.6	-4.1	2.0	-1.6	·	·
C(=N\NC1=Nc2cccc3cccc1c23)/c1cccnc1	2.0	-14.3	-16.6	-4.7	-0.2	22.8*	15.4	9.2
COc1ccc(C(=O)N(C)CCOc2ccc(Cl)cc2)cc1S(=O)(=O)N1CCCC1	-0.4	-11.3	·	·	·	·	·	·
CN1/C(=C\C=C(/C#N)C(=O)Nc2ccccc2F)C(C)(C)c2ccccc21	257.3*	-192.5	-44.3	-31.4	39.0*	24.8*	35.2*	14.1
Cc1ccccc1CN1CCN(CC2CC2)CC1CCO (stereo unspecified)	1.5	-5.3	1.6	3.2	0.3	3.8	·	·
Cc1ccc(NC(=S)NC(=O)c2ccc(-c3ccc(Cl)cc3)o2)c(O)c1	-0.2	-9.7	3.4	7.2	0.3	-3.6	·	·
Cc1ccc(-n2c(SCC(=O)N3CCOCC3)nnc2-c2cccnc2)cc1C	-1.6	2.0	-11.8	-1.8	3.2	18.8*	5.8	7.5
COc1cc2cc(C(=O)N/N=C/c3ccccc3Cl)[nH]c2cc1OC	-6.4	-19.5	-12.3	-0.9	-6.1	17.2*	4.5	16.9
C=CCN1C(=O)/C(=C\c2ccc(OC(=O)c3ccco3)c(OC)c2)SC1=S	2.0	-5.2	-77.2	2.3	0.6	32.5*	143.3*	10.6
C=CCN1C(=O)/C(=C\c2cccc(OC(=O)c3ccco3)c2)SC1=S	0.6	0.4	0.7	-12.4	-9.6	4.5	·	·
O=C(Nc1cc(S(=O)(=O)N2CCOCC2)ccc1Cl)c1cc2ccccc2o1	-0.6	-2.5	0.3	-1.8	0.3	-3.4	·	·
O=C(COC(=O)c1ccc(O)cc1)Nc1ccc2c(c1)OCO2	-0.3	6.0	6.7	4.6	-5.8	-0.8	·	·
CN(C)S(=O)(=O)c1cccc(-n2sc3ccccc3c2=O)c1	8.2	5.7	-18.7	-3.6	2.7	94.0*	30.9*	51.8*
CN(C)c1ccc(/C=C(\C#N)C(=O)OCC(=O)N(C)C2CCS(=O)(=O)C2)cc1 (stereo unspecified)	22.2	-15.0	-7.7	-12.8	5.1	16.5*	13.1	4.1
CN1CCC[C@@H]1CCNC(=O)c1cccc2c1C(=O)c1ccc(N3CCCC3)cc1S2(=O)=O	13.8	-7.8	-6.6	-27.6	18.2	1.6	·	·

High-throughput results from PubChem BioAssay.
